GLD-1 TGE inh = GLD-1-TGE RNA interaction inhibition (C. elegans). Q17339. purified GLD-1 + fluorescein TGE RNA, fluorescence polarization. inhibition, % at 5.96 µM. hit rate 0.44% among 320,000;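 active = percent inhibition above a per-plate cutoff, the plate mean of test compounds plus 3 SD, cut at about 30% in these data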;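 also: 0% = DMSO wells with GLD-1 and probe and 100% = wells lacking GLD-1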
Target sequence (Q17339 whole entry, looked up): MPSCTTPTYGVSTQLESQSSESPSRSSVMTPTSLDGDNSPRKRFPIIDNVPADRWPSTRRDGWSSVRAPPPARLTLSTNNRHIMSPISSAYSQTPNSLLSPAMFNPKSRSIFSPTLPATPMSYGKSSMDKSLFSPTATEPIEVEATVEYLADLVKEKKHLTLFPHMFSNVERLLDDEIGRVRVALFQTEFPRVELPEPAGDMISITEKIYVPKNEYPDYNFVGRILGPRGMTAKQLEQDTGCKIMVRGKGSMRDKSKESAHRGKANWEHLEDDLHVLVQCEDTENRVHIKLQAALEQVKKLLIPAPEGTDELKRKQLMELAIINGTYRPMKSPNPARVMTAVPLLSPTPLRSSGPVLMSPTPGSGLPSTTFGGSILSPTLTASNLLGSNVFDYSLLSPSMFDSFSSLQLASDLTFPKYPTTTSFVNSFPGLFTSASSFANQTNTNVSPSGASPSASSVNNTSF
MCL1 BIM primary = MCL1-BIM-BH3 interaction inhibition (human); AID 2057; hit rate 0.68% among 320,000; inhibition, % at 10.9 µM; GST-MCL1 / FITC-Bim-BH3 fluorescence polarization;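 active = inhibition above the mean inhibition of all tested compounds plus 3 SD, set per campaign, cut at about 40% in these data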;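 also: 0% = DMSO wells and 100% = unlabeled Bim-BH3 peptide control; higher means more loss of mP so more displacement of Bim peptide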
Mcl1 Bid PPI = disrupts binding of human Mcl-1 to Bid peptide | TR-FRET Mcl-1/Bid-Dy647 peptide binding, 1536-well | Q07820 | AID 1021 | inhibition, % at 21.7 µM | hit rate 0.97% among 220,000;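 active = compounds that cut the binding signal by more than half at the single screening dose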;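 also: His-tagged Mcl-1 with europium anti-His antibody binding Bid BH3 peptide; 0% = Mcl-1 plus peptide wells and 100% = peptide-only wells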
Bim-Mcl-1 = disrupts Bim peptide binding to human Mcl-1; Bead-based flow cytometry, Bim peptide-Mcl-1 binding; hit rate 0.1% among 190,000; inhibition, % at 10 µM; in the data active = inhibition above about 40%;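 also: 0% = no compound tracer wells and 100% = peptide blocker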
Bcl-xL primary = blocks human Bcl-xL binding to Bim BH3 peptide; hit rate 0.7% among 320,000; GST-Bcl-xL / FITC-Bim BH3 peptide fluorescence polarization; inhibition, % at 10.9 µM; Q07817;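 active = inhibition above the mean of all tested compounds plus 3 SD, cutoff set per campaign, cut at about 30% in these data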;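 also: 0% = DMSO wells and 100% = unlabeled Bim-BH3 peptide competitor; inhibitors lower millipolarization by displacing the labeled peptide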
Mcl1 Noxa PPI = disrupts binding of human Mcl-1 to Noxa peptide; Q07820; TR-FRET Mcl-1/Noxa peptide binding, 2 h; inhibition, % at 21.7 µM; hit rate 1.5% among 220,000; AID 1022;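 active = compounds that cut the protein-peptide binding signal by more than 50% relative to plate controls in a single-dose test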;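 also: His-tagged Mcl-1 with rhodamine Noxa BH3 peptide and terbium anti-His antibody; 0% = Mcl-1 plus Noxa peptide wells and 100% = peptide-only wells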
An asterisk follows results filed as active; x = no result given. A selection: hits, their analogues and other compounds. The true share with any hit is near 2.3%.

SMILES	GLD-1 TGE inh	MCL1 BIM primary	Mcl1 Bid PPI	Bim-Mcl-1	Bcl-xL primary	Mcl1 Noxa PPI
CC1(C)CC(=O)C(C(c2ccc(F)cc2)C2C(=O)CC(C)(C)CC2=O)C(=O)C1	6	1	-32	3	-2	16
O=C(CSc1ccc(Cl)cc1)NNC(=O)c1ccco1	6	-11	x	x	-2	x
CCOc1cc2[nH]c(=S)n(Cc3ccc(C(=O)NCC(OC)OC)cc3)c(=O)c2cc1OCC	-1	5	-13	-4	1	12
COc1ccc(NN=Nc2nc3c([nH]2)c(=O)n(C)c(=O)n3C)cc1	3	7	6	x	13	67*
COc1ccc(NC(=O)CSc2nc3ccccc3c(=O)n2CCCC(=O)NCC2CCCO2)c(OC)c1 (centres undefined)	5	1	x	x	0	x
CC(C)(C)OC(=O)N[C@@H](Cc1ccccc1)C(=O)N1CCC(C(=O)NCC(=O)O)CC1	1	0	x	x	3	x
Cc1cccc(N2CCN(C(=S)Nc3ccc4nc(N5CCN(C)CC5)cc(C)c4c3)CC2)c1C	x	x	85*	-2	x	48
Cc1cc(C(=O)N/N=C/c2cc(N=Nc3ccccc3)ccc2O)n[nH]1	3	27	25	0	-2	95*
COc1cc(/C=C(\C#N)C(=O)c2c[nH]c3ccccc23)cc(OC)c1O	-51	-51	46	3	-30	70*
Cc1ccc(-n2[nH]c(C)c(C=Nc3ccc4[nH]c(=O)[nH]c4c3)c2=O)cc1	8	28	10	2	17	62*
Nc1nc(Cl)cc(N2CCC(c3cc(-c4ccc(Cl)cc4Cl)n[nH]3)CC2)n1	-3	-4	-4	1	2	66*
FC(F)(F)c1nc(=S)c2ccccc2[nH]1	x	x	-48	86*	x	32
CCOc1cccc(C(=O)Nc2ccc(N3CCCC3)cc2)c1	1	0	x	x	0	x
COC(=O)c1ccc(/C=N/NC(=O)c2ccccc2Cl)cc1	1	9	0	-1	5	16
O=C(c1ccc2oc(CCc3ccccc3)nc2c1)N1CC[C@H](O)C1	0	6	x	x	6	x
COc1cc(/C=C2\SC(=S)N(CC(=O)NC3=NCCS3)C2=O)cc(OC)c1OC	5	15	0	0	6	12
Cc1cc(C)cc(OCC(=O)NCCc2nc3ccccc3[nH]2)c1	-5	10	-25	-5	47*	10
CN1C(=S)N(c2cccnc2)C(=O)/C1=C\c1ccc(N(C)C)cc1	x	x	83*	0	x	-17
CS(=O)(=O)Nc1ccc(C(=O)NCCSCc2ccccc2)cc1	11	3	-6	-3	2	7
COc1ccc(N2CCN(C(=O)c3cn(CC4CCCCC4)nn3)CC2)cc1	1	3	x	x	0	x
COc1ccccc1/C=C/C(C)=O	-28	-1	-6	0	-4	3
Cc1ccn2c(CNCc3cnn(C)c3)c(C(=O)N3CCCCCC3)nc2c1	-1	0	x	x	67*	x
N=c1c[n+](N2CCOCC2)[n-]o1	0	0	56*	0	0	7
CCOC(=O)C1CCN(CC(=O)N2CCc3ccccc32)CC1	-2	5	x	x	2	x
Cc1cnc(C(=O)OCC(=O)NCc2ccc3c(c2)OCO3)cn1	0	3	-39	0	1	1
SMILES	GLD-1 TGE inh	MCL1 BIM primary	Mcl1 Bid PPI	Bim-Mcl-1	Bcl-xL primary	Mcl1 Noxa PPI
CCOC(=O)C1=C(C)NC2=C(C(=O)CC(C)(C)C2)C1c1ccc2c(c1)CCCN2C (centres undefined)	3	-1	-2	-6	2	94*
COc1ccc(-n2cccc2/C=C2/NC(=O)N(c3cccc(Cl)c3)C2=O)cc1	3	-26	-40	-5	-10	33
O=[N+]([O-])c1ccc(NC(=S)NCCc2ccccc2)cc1	10	-3	-23	3	-1	37
COc1cc(/C=N/NC(=O)c2sc(N)c(C#N)c2C)ccc1O	-35	-47	-24	-2	-34	-11
CCOC(=O)C1=C(O)/C(=C/c2cc(OC)c(O)c(OC)c2)SC1=Nc1ccc(OC)cc1	x	x	-4	-1	x	75*
Cc1cc(/C=N/Nc2ccc([N+](=O)[O-])cn2)c(C)n1-c1ccc(C(=O)O)cc1	-7	-33	66*	5	-3	99*
COCCn1cc(C(=O)N2CCC(C)CC2)c2c3ccccc3n(C)c2c1=O	10	8	95*	2	1	15
Cc1cc(=O)c2cc3nc(-c4cccnc4)oc3c(Br)c2o1	2	38	-52	x	12	54*
Cc1ccc(N=C2NC(=O)S/C2=C\c2ccco2)cc1	-4	26	48	0	23	83*
COc1cc(/C=C2\SC(=S)N(CC(=O)Nc3ccc(O)cc3)C2=O)cc(OC)c1OC	x	x	-17	0	x	77*
Cc1ccc(S(=O)(=O)N2CCOCC2)cc1NC(=O)CN1CCN(c2ccc(O)cc2)CC1	4	16	-157	-1	17	52*
O=C(CN1C(=O)/C(=C/c2cccc(Br)c2)SC1=S)Nc1cccnc1	2	6	6	-2	9	52*
CCN1CCN(Cc2c(O)ccc3c(=O)c(-c4ccccc4OC)coc23)CC1	5	2	-16	-3	1	-5
Cc1nnc(Sc2cc(NCCO)c([N+](=O)[O-])c3nonc23)s1	x	x	-89	5	x	77*
Cc1nc(NC(=O)CC(C)C)sc1-c1csc(Nc2ccc(Cl)cc2)n1	-3	-9	4	64*	-1	44
COc1ccc(N=Cc2c(O)n(-c3ccc(OC)cc3)c(=O)c3ccccc23)cc1	-10	-4	49	-2	6	46
C=CCc1cccc2cc(C(=O)Nc3ccc(S(=O)(=O)Nc4nnc(CC)s4)cc3)c(=O)oc12	3	5	72*	-5	8	107*
COc1ccccc1N1CCN(C2=Nc3cccc4cccc2c34)CC1	8	2	-9	-2	3	14
Cc1cccc2cc(/C=N/NC(=O)c3ccccc3O)c(Cl)nc12	7	2	28	-3	-3	83*
COC(=O)c1ccc(N/N=C/c2cc([N+](=O)[O-])cc(OC)c2O)cc1	-1	5	12	-2	36*	61*
Nc1c(C(=O)OCC(=O)NCc2ccccc2)[nH]c(=O)[nH]c1=O	2	-3	-26	x	1	-11
C=CCC[C@H](Cc1ccc(F)cc1)C(=O)OC[C@@H](Cc1c[nH]c2ccccc12)NC(=O)[C@H](CC=C)CC(=O)N(CCO)Cc1ccccc1	10	x	x	x	x	x

Bioassay records as filed in PubChem.
